The results in this text go back to PubChem BioAssay (NCATS).

The structures appear in SMILES notation. A number with no mark means an inactive call. Inconclusive results are not listed. Active and inactive are the calls of the source. Unless noted, calls come from the whole dose curve; as a rule, active = well fitted curve in either direction with a large enough effect (not every such curve was filed as active); inconclusive = small, poorly fitted or top-dose-only effect, or another doubt; inactive = flat fitted curve, though single readings scatter.

Assay [1] addresses Lysosomal acid glucosylceramidase (Homo sapiens) (UniProt P04062). The assay can be described thus: Glucocerebrosidase-p2 (AID 348; in the data active = potency below about 10 µM; note: potency is the fitted concentration of half-maximal effect). As to conditions: purified GBA, blue fluorogenic substrate, 40 min. An outline of the steps: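 Normal human glucocerebrosidase (0.2 nM) with blue fluorogenic substrate (80 uM final) in citrate/phosphate pH 5.9 with 10mM sodium taurocholate, 0.01% tween-20; 40 min RT, NaOH/glycine stop; fluorescence Ex 365/Em 440; AC50 from a titration from 0.6 nM upwards.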

Assay [2] is described as follows: AP1 Signaling Pathway (AID 357).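 Note: ME-180 reporter cells stimulated with EGF at its EC50 level; % is set by controls: 0 for no effect and ±100 for the full control effect.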 Conditions: ME-180 AP-1-bla reporter, EGF-induced, beta-lactamase ratio, 5 h; at 7.69 µM (top of the series) unless noted. An outline of the steps:
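In this screen, ME-180 cells in Opti-MEM with 0.5% dialyzed FBS received EC50 EGF and compound titrations for 5 h. AP-1 reporter beta-lactamase was detected via CCF4 ratio, giving AC50 for positive and negative modulators.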

Assay [3] addresses Cytochrome P450 1A2 (Homo sapiens) (UniProt P05177). The assay can be described thus: p450-cyp1a2 (AID 410; calls by dose curve; note: potency is the fitted concentration of half-maximal effect). Conditions: recombinant CYP1A2, luciferin-ME demethylation, luminescence; series mostly up to 11.4 µM. The gist of the method:
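O-Demethylation of luciferin 6' methyl ether by human CYP1A2 is monitored as luciferase luminescence. Substrate sits at Km (100uM); enzyme is 20nM. Values are scaled to 57 uM furafylline as maximal inhibition.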

The nature of assay [4]: NFAT Signaling Pathway (AID 444).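 Note: carbachol stimulus at about its EC50 of 1 µM final; % is set by controls: 0 for no effect and ±100 for the full control effect.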 As to conditions: Jurkat NFAT-bla M1, carbachol, beta-lactamase ratio, 5 h; at 7.69 µM (top of the series) unless noted. The gist of the method: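 Read-out: CCF4 FRET ratio (460 nm/530 nm) after 1 h RT dye loading, used for %activity and AC50 from titration series. Cells: Jurkat NFAT-β-lactamase/M1 line, treated with compound plus 1 uM carbachol for 5 h, 37 °C.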

Assay [5] addresses Glucocorticoid receptor (Homo sapiens) (UniProt P04150). Put plainly: GR-GFP Redistribution (AID 450;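 active = compounds whose dose series gives a full or clear partial fitted curve of increased nuclear translocation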; note: potency is the fitted concentration of half-maximal effect). Conditions: U2OS GR-GFP nuclear translocation, laser cytometry, 2 h.
The target is the same in assay [6]. The assay can be described thus: GR-EFC Redistribution (AID 451; calls by dose curve; note: potency is the fitted concentration of half-maximal effect). As to conditions: CHO-K1 GR-EFC translocation, beta-gal luminescence, 2 h. An outline of the steps:
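Translocation of GR-ED fusion to nuclear EA restores b-gal, read by luminescence after 1 h room-temperature detection. Engineered CHO-K1 biosensor cells, 1,000/well, exposed 2 h at 37 C to titrations up to 46 uM final.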

For assay [7], the target named is 3',5'-cyclic-AMP phosphodiesterase 4B (Homo sapiens) (UniProt Q07343). Put plainly: qHTS Assay for Inhibitors of PDE-IV (AID 607; active = well fitted activation curve with a large enough effect in the main read-out, with a control signal flat, not every such curve was filed as active; note: % of control where 0% means no effect). Conditions: HEK293 ACTOne CNG channel cells, membrane potential fluorescence; series mostly up to 22.9 µM. An outline of the steps: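 Cell-based read-out of cAMP via a modified cyclic nucleotide-gated channel and membrane potential dye (535/590 nm) in HEK293 cells expressing PDE4 endogenously. Compounds tested up to 22.9 uM final; 100 uM RO 20-1724 reference.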
Background: In qHTS, concentration-response curves come from the screen itself.

Assay [8] deals with Mitogen-activated protein kinase 10 (Mus musculus) (UniProt Q61831). Put plainly: JNK3 AlphaScreen Assay (AID 530).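 Note: kinase came from lysate of stimulated human HepG2 cells; signal reports phosphorylation of biotinylated GST-cJun 1-79 at Ser73 with 10 µM ATP; % is set by controls: 0 for no effect and ±100 for the full control effect.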 Conditions: JNK3 lysate, c-Jun phosphorylation; series mostly up to 11.4 µM. The gist of the method:
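qHTS titrations with 15 min compound pre-incubation before adding ATP (10 uM final). Read-out: AlphaScreen of Ser73-phosphorylated biotin-GST-cJun using HepG2 lysate JNK3 activated by IL-1β and TNFα.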
A general note: In Alpha technology, singlet oxygen from a donor bead excites a nearby acceptor bead.

Assay [9] in a line: qHTS Assay for Identification of Small Molecule Agonists for Hypoxia Response Element Signaling Pathway (AID 914; active = well fitted activation curve with a large enough effect in the signal ratio, with a control signal flat, not every such curve was filed as active; the % refers to the signal ratio; note: % of control where 0% means no effect). As to conditions: ME-180 HRE-bla reporter, beta-lactamase ratio, CoCl2, 17 h; activation: hits give high values. An outline of the steps: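 In Opti-MEM containing 0.5% dialyzed FBS and 10 mM HEPES, ME-180 HRE-bla cells received a compound titration and EC50 CoCl2. They were incubated 17 hours, then CCF4-loaded 2.5 hours at room temperature before ratio reading.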

Assay [10] addresses ATP-dependent 6-phosphofructokinase (Trypanosoma brucei brucei) (UniProt O15648). The assay can be described thus: qHTS Assay to Find Inhibitors of T. brucei phosphofructokinase: hit validation (AID 492961; active = well fitted curve in the direction sought with a large enough effect; an effect the other way counts as inactive or inconclusive;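 note: luminescence reports ADP formed as PFK phosphorylates fructose-6-phosphate with ATP; % is set by controls: 0 for no effect and ±100 for the full control effect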). Conditions: T. brucei PFK, ADP-Glo luminescence; series mostly up to 51.4 µM. An outline of the steps: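 ADP-Glo luminescence read-out of ADP formed by 1.25 nM PFK from 0.1 mM ATP and 0.5 mM F6P (TEA pH 8.0, 45 min, RT). Compounds titrated; activity normalized to no-enzyme and full-enzyme controls.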

Assay [11] in a line: qHTS profiling for inhibitors of Plasmodium falciparum proliferation (AID 504749; active = well fitted curve in the direction sought with a large enough effect; an effect the other way counts as inactive or inconclusive;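 note: 0% = DMSO vehicle and full inhibition = artemisinin control; nearly all actives have a fitted effect of over 60% in size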). Conditions: P. falciparum in erythrocytes, SYBR Green DNA, 72 h, at 28.7 µM (top of the series). An outline of the steps: (§1)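 SYBR Green fluorescence of parasite DNA, read after lysis and overnight dark incubation, measured growth over 72 h in erythrocyte culture at 0.3% parasitemia and 2.5% hematocrit. Data normalised to DMSO and 0.29 uM artemisinin, with plate-drift correction.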

The subject of a further assay is AS120. The description is as above. As to conditions: P. falciparum in erythrocytes, SYBR Green DNA, 72 h; series mostly up to 28.7 µM. An outline of the steps:
as §1

A further assay deals with CP203. Described as above. Conditions: P. falciparum in erythrocytes, SYBR Green DNA, 72 h; series mostly up to 28.7 µM. An outline of the steps: as §1
The subject of a further assay is W2. Described as above. Conditions: P. falciparum in erythrocytes, SYBR Green DNA, 72 h; series mostly up to 28.7 µM. The gist of the method:
as §1

The nature of assay [12]: Stat Signaling Pathway (AID 446). Conditions: ME-180 (cervical carcinoma) SIE beta-lactamase reporter, IL-6 stimulated, 5 h; at 7.69 µM (top of the series) unless noted. An outline of the steps: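 FRET read-out (405 nm excitation, 460/530 nm emission) of a beta-lactamase reporter under a STAT-inducible element in ME-180 cervical carcinoma cells. Cells with compound receive 40 pM IL-6 for 5 h. Values are normalised to AC90 stimulation and AC90 JAK-inhibitor controls.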

The target of assay [13] is Cytochrome P450 2C19 (Homo sapiens) (UniProt P33261). Put plainly: qHTS Assay for Inhibitors and Substrates of Cytochrome P450 2C19 (AID 899; active = well fitted curve in the direction sought with a large enough effect; an effect the other way counts as inactive or inconclusive; note: nearly all actives have a fitted effect of over 60% in size; note: potency is the fitted concentration of half-maximal effect). As to conditions: recombinant CYP2C19, luciferin-H EGE luminescence; series mostly up to 11.4 µM. An outline of the steps:
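Luminescence readout of luciferin formed from 10uM Luciferin-H EGE (KM level) by 5 nM CYP2C19 in 50mM KPO4. 60 min NADPH-driven reaction at 37C after 10 min compound preincubation; data scaled to 57uM ketoconazole inhibition.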

Lysosomal acid glucosylceramidase (Homo sapiens), sequence (P04062 whole entry, looked up): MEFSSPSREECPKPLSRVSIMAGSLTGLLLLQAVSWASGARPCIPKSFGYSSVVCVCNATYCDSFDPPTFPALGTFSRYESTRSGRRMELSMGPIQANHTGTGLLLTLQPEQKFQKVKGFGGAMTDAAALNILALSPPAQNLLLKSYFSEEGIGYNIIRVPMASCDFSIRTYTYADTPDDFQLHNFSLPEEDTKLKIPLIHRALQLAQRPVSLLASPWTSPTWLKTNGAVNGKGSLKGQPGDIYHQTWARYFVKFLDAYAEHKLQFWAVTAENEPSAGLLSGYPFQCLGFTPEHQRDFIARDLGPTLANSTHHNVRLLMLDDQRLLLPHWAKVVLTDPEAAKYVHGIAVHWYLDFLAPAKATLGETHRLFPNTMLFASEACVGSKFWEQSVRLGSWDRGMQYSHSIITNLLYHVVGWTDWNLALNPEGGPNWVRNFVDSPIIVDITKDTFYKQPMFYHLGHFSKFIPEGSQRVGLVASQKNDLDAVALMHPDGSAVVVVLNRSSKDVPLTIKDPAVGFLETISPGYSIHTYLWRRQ
Cytochrome P450 1A2 (Homo sapiens), sequence (P05177 whole entry, looked up): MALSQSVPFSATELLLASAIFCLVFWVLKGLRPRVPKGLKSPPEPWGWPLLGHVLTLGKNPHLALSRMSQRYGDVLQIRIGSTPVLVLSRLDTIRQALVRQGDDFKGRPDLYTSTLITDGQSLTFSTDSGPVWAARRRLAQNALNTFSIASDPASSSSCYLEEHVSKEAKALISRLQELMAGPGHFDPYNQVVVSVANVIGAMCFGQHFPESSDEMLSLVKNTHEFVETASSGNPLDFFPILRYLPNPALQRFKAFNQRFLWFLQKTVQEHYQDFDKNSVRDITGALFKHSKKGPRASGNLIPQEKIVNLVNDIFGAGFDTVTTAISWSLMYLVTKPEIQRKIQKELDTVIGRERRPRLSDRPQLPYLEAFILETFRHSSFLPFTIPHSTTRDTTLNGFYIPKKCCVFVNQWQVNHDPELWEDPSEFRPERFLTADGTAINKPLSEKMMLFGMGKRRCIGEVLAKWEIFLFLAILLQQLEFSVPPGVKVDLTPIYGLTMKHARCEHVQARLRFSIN
3',5'-cyclic-AMP phosphodiesterase 4B (Homo sapiens), sequence (Q07343 whole entry, looked up): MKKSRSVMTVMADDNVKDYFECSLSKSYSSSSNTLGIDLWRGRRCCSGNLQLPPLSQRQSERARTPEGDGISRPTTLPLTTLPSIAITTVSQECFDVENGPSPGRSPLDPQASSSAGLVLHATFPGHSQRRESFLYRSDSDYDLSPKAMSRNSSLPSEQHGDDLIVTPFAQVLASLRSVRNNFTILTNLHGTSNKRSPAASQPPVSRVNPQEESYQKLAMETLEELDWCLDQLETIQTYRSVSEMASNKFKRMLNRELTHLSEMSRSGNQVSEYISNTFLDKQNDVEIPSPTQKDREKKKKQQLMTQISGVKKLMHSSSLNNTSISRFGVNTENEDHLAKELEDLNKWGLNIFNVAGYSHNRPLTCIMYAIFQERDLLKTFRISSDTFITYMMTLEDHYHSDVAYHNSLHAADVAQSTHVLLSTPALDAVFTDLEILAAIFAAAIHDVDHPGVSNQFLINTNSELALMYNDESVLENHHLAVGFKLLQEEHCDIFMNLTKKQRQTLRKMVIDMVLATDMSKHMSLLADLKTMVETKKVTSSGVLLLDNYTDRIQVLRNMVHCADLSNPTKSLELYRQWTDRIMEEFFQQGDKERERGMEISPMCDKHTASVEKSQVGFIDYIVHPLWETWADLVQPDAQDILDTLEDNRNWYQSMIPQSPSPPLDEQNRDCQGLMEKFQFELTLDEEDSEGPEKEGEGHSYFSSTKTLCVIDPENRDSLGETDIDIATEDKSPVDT
Glucocorticoid receptor (Homo sapiens), sequence (P04150 whole entry, looked up): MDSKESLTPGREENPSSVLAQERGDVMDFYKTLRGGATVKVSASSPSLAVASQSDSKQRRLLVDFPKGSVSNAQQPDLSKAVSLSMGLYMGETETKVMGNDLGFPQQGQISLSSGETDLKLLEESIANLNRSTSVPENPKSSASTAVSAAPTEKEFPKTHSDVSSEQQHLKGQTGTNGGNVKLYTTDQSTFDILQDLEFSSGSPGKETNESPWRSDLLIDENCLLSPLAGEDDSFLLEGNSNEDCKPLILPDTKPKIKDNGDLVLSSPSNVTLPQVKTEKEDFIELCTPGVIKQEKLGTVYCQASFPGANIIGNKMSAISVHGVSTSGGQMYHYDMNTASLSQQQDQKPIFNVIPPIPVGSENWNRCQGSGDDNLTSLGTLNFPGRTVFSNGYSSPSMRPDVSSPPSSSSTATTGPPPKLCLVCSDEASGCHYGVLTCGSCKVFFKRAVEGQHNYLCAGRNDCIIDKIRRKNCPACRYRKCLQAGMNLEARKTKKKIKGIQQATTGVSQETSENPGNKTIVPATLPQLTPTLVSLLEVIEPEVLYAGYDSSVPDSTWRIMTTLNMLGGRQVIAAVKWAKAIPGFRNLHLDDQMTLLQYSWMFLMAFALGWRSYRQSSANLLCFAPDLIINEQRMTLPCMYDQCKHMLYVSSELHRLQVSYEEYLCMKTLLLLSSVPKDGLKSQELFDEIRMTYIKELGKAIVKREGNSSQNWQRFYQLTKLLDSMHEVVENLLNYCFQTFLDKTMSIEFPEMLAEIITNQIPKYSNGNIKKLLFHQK
Cytochrome P450 2C19 (Homo sapiens), sequence (P33261 whole entry, looked up): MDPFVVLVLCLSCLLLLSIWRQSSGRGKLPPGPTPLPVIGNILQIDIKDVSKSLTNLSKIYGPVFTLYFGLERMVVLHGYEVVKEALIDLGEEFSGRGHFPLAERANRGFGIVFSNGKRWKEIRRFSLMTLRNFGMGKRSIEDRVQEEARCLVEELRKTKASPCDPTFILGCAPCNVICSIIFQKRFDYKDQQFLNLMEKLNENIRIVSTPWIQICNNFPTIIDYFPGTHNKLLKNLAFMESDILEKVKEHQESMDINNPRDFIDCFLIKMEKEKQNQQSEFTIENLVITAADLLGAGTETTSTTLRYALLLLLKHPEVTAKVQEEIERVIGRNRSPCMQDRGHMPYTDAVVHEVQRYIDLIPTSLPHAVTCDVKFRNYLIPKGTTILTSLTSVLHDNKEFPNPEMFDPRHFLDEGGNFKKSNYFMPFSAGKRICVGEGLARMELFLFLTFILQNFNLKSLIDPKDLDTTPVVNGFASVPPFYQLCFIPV
ATP-dependent 6-phosphofructokinase (Trypanosoma brucei brucei), sequence (O15648 whole entry, looked up): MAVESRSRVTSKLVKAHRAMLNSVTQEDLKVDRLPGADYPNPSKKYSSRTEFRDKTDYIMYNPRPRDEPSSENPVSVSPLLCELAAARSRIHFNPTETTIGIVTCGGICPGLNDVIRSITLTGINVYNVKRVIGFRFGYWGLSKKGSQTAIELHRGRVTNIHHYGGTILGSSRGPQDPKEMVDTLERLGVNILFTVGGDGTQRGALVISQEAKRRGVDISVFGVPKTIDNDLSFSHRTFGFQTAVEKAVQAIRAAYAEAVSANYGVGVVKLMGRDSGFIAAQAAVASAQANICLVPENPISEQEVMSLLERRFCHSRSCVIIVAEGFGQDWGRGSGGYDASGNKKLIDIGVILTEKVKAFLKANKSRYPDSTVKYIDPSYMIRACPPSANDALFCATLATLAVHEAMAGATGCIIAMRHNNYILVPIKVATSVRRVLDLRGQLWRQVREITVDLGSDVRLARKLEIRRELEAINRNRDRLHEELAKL

For the molecule `O=C(O)/C=C\c1c2ccc(=O)c(O)c-2oc2c(O)c(O)ccc12`, the Potency in assay [1] is over 11.4 µM; in assay [5], over 46 µM; in assay [6], over 9.22 µM. Besides, the values for the activity change, negative = inhibition in assay [2], in [3] and in assay [4] were -8.29%, -19.8% [at 2.29 µM] and 2.25%, respectively. Further, in [7], the Potency entry is “inactive”.

Consider `CC(=O)N[C@@H]1CONC1=O`, for which the Potency in assay [1] is over 11.4 µM; in [6], over 9.22 µM. The activity change, negative = inhibition in [2] was 10.9%; in assay [4], 5.02%. In addition, the Potency result in assay [3], in [8] and in assay [7] was “inactive” each time.

In the case of `CC1(C)[C@@H]2CC[C@]1(C)[C@@H](OC(=O)CSC#N)C2`, the Potency in assay [1] was over 11.4 µM. In addition, the activity change, negative = inhibition was -4% in assay [2], -18.3% [at 2.29 µM] in [3] and 18.3% in [4]. Besides, the Potency result (in [8]; in [7]; in the assay with AS120; with CP203; in the assay on W2) was “inactive” in each case. In addition, the activation in assay [9] is -0.299%. In addition, the result in assay [10] was inactive. Besides, the activity, negative = inhibition in assay [11] (parasite line A) was -6.1%; in assay [11] (parasite line B), -5.42%.

Consider `Nc1ncnc2c1ncn2[C@H]1O[C@@H](C(=O)O)[C@@H](O)[C@H]1O`, for which the Potency is over 11.4 µM in assay [1], over 46 µM in assay [5] and over 9.22 µM in assay [6]. Besides, the activity change, negative = inhibition in assay [2] is 17.5%. The Potency entry in assay [3], in assay [8] and in assay [7] was “inactive” throughout. Further, the activity, negative = inhibition in assay [12] was 6.21%.

With `O=C(O)[C@@H](O)[C@@H](O)[C@@H](O)[C@@H](O)c1nc2ccccc2s1`, the Potency was over 11.4 µM in assay [1]; 3.98 µM (active) in [3]; over 46 µM in assay [5]; over 9.22 µM in [6]; 3.16 µM (active) in [13]. Moreover, the activity change, negative = inhibition in assay [2] was 11.6%; in assay [4], -1.53%. The Potency entry in assay [8] and in [7] was “inactive” in each case.

Consider `COc1ccc(C[N+](C)(C)N)cc1OC`, for which the results for the Potency in assay [1], in assay [5] and in assay [6] were over 11.4 µM, over 46 µM and over 9.22 µM, respectively. Moreover, in assay [2], the activity change, negative = inhibition was 0.59%. The Potency result in [3], in [8] and in [7] was “inactive” throughout. For the same molecule, in [12], the activity, negative = inhibition is 7.15%.

For the molecule `O=C(O)C[n+]1ccccc1`, the Potency in assay [1] is over 11.4 µM. The activity change, negative = inhibition was -3.27% in assay [2] and -24% in assay [4]. Moreover, the Potency entry in assay [3], in assay [8] and in assay [7] was “inactive” throughout.

As to `O=C(O)CSc1ccn(Cc2ccccc2)c1`, the Potency was over 11.4 µM in assay [1], over 46 µM in assay [5] and over 9.22 µM in [6]. Besides, the activity change, negative = inhibition in assay [2] is -4.91%; in assay [4] it was 1.69%. The Potency result in assay [3], in assay [8], in assay [7] and in assay [13] was “inactive” throughout.
